Test [1] deals with Retinoic acid receptor RXR-alpha (Homo sapiens) (UniProt P19793). The test is described as follows: ATG_RXRa_TRANS: Attagene TRANS-FACTORIAL HepG2 Assay for human Retinoid X Receptor alpha (RXRa) (AID 2283012; active means hit-call score of the fitted dose curve at least 0.9, where 1 is the maximum). The gist of the method:
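TRANS format reporting activity of exogenous RXRa-Gal4 chimera in transiently transfected HepG2, 24 h exposure. Reporter transcripts quantified by RT-PCR with capillary electrophoresis, with gain of signal scored relative to DMSO.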

Test [2] deals with human Retinoid X Receptor beta (RXRb), RXRB (gene 6257) (UniProt P28702). The test is described as follows: ATG_RXRb_TRANS: Attagene TRANS-FACTORIAL HepG2 Assay for human Retinoid X Receptor beta (RXRb) (AID 2283013; active means hit-call score of the fitted dose curve at least 0.9, where 1 is the maximum). The method in brief:
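Readout is reporter transcript induction after 24 h dosing. It is measured by RT-PCR of total RNA followed by fluorescent capillary electrophoresis. HepG2 liver cells carry transfected multiple reporter units driven by an exogenous RXRb-Gal4 fusion; activity is relative to DMSO.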

In test [3] the target is human Thyroid Receptor alpha (THRa1), THRA (gene 7067) (UniProt P10827). The test is described as follows: ATG_THRa1_TRANS: Attagene TRANS-FACTORIAL HepG2 Assay for human Thyroid Receptor alpha (THRa1) (AID 2283014; active means hit-call score of the fitted dose curve at least 0.9, where 1 is the maximum). The method in brief: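 Transient HepG2 transfection, NR-Gal4 chimera driving GAL4-UAS reporters; 24 h compound exposure; total RNA, oligo(dT) RT, PCR, fluorescent primer extension, capillary electrophoresis. Upward direction vs DMSO control.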
Chain of human Thyroid Receptor alpha (THRa1), THRA (gene 7067) (P10827 whole entry, looked up, the tested form may be a part): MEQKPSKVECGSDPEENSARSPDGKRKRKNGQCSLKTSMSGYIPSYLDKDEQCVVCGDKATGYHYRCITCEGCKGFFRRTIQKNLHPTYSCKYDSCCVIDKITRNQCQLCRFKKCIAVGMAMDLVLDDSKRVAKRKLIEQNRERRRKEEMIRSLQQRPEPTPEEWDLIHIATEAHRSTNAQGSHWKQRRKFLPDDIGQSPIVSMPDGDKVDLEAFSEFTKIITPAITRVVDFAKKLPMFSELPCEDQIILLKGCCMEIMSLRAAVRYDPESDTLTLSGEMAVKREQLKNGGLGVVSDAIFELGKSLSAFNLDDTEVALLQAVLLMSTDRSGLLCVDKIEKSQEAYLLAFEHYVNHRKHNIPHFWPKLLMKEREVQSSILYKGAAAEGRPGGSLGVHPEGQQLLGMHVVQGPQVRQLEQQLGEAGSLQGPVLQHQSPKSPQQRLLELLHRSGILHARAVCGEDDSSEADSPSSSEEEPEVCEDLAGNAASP

Read-out in test [4]: E-selectin (Homo sapiens) (UniProt P16581)
The test is described as follows: BSK_3C_Eselectin: BioMAP Diversity Plus: 3C Assay for Eselectin Biomarker Activity (AID 2283015).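 On outcome: cell surface E-selectin protein quantified by ELISA 24 h after dosing.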 The following applies: primary human endothelial cells (HUVEC); actives raise or lower the signal. The method in brief:
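HUVEC, 3C stimulation; compound exposure 24 h; E-selectin by ELISA; gain- or loss-of-signal fitted bidirectionally vs DMSO baseline.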

Read-out in test [5]: Interleukin-1 alpha (IL1a), IL1A (gene 3552)
The test is described as follows: BSK_BE3C_IL1a: BioMAP Diversity Plus: BE3C Assay for Interleukin-1 alpha (IL1a) Biomarker Activity (AID 2283016). The following applies: primary human bronchial epithelial cells; actives raise or lower the signal. The method in brief:
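IL-1a measured by ELISA after 24 h treatment of human primary bronchial epithelial cells, with gain or loss of signal fitted versus DMSO. Parallel cultures stained with SRB gauge overt cytotoxicity.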

Read-out in test [6]: Monocyte Chemoattractant Protein-1 (MCP1), CCL2 (gene 6347)
The test is described as follows: BSK_3C_MCP1: BioMAP Diversity Plus: 3C Assay for Monocyte Chemoattractant Protein-1 (MCP1) Biomarker Activity (AID 2283017). The following applies: primary human endothelial cells (HUVEC); actives raise or lower the signal. The gist of the method:
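HUVEC, 3C system; 24 h chemical exposure; MCP-1 by ELISA; bidirectional curve fit vs DMSO baseline.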

Read-out in test [7]: Monocyte Chemoattractant Protein-1 (MCP1), CCL2 (gene 6347)
The test is described as follows: BSK_4H_MCP1: BioMAP Diversity Plus: 4H Assay for Monocyte Chemoattractant Protein-1 (MCP1) Biomarker Activity (AID 2283018). The following applies: primary human endothelial cells (HUVEC); actives raise or lower the signal. The gist of the method: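 ELISA of MCP-1 (CCL2) 24 h after chemical dosing of HUVEC in the BioMAP 4H system. Gain or loss versus DMSO fitted; parallel SRB staining (560 nm) tracked overt cytotoxicity.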

Read-out in test [8]: Human Leukocyte Antigen - DR isotype (HLADR), HLA-DRA (gene 3122)
The test is described as follows: BSK_3C_HLADR: BioMAP Diversity Plus: 3C Assay for Human Leukocyte Antigen - DR isotype (HLADR) Biomarker Activity (AID 2283019).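 On outcome: ELISA of cell-surface HLA-DR on HUVEC 24 h after dosing.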 The following applies: primary human endothelial cells (HUVEC); actives raise or lower the signal. The method in brief:
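HUVEC, 3C stimulation, 24 h post-dose; HLA-DR by ELISA; bidirectional curve fit vs DMSO baseline; gain or loss of signal scored.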

Read-out in test [9]: Interleukin-8 (IL8), CXCL8 (gene 3576)
The test is described as follows: BSK_3C_IL8: BioMAP Diversity Plus: 3C Assay for Interleukin-8 (IL8) Biomarker Activity (AID 2283020). The following applies: primary human endothelial cells (HUVEC); actives raise or lower the signal. The gist of the method:
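IL-8 was measured by ELISA in HUVEC cultures 24 h after chemical dosing, with gain or loss of signal fitted relative to DMSO. Parallel SRB total-protein staining tracked overt cytotoxicity.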

Read-out in test [10]: Monokine induced gamma interferon (MIG), CXCL9 (gene 4283)
The test is described as follows: BSK_3C_MIG: BioMAP Diversity Plus: 3C Assay for Monokine induced gamma interferon (MIG) Biomarker Activity (AID 2283021).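 On AC50: MIG protein level measured by immunoassay in the treated endothelial cultures.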 The following applies: primary human endothelial cells (HUVEC); actives raise or lower the signal. The gist of the method:
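ELISA measurement of MIG in human umbilical vein endothelial cells 24 h after treatment. Cytotoxicity tracked by SRB staining in parallel cultures; gain or loss of signal fitted relative to DMSO.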

Test [11] in a line: BSK_3C_SRB: Viability Assessment in the BioMAP Diversity Plus: 3C Assay (AID 2283023).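 Further: fitted both ways against DMSO so a hit may be signal rise or drop.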 The following applies: primary human endothelial cells (HUVEC). The method in brief: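 HUVEC, 24 h post-dose; 10% TCA fix, 0.1% SRB stain, A560 nm. Bidirectional curve fit vs DMSO negative control.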
Read-out in test [12]: Matrix Metallopeptidase 1 (MMP1), MMP1 (gene 4312)
The test is described as follows: BSK_BE3C_MMP1: BioMAP Diversity Plus: BE3C Assay for Matrix Metallopeptidase 1 (MMP1) Biomarker Activity (AID 2283024). The following applies: primary human bronchial epithelial cells; actives raise or lower the signal. The method in brief: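 ELISA measurement of MMP-1 after 24 h compound exposure of primary human bronchial epithelial cells. Changes in either direction fitted relative to DMSO; parallel SRB staining checked overt cytotoxicity.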

Test [13] in a line: BSK_3C_Vis: BioMAP Diversity Plus: 3C Assay for Morphology Visualization (AID 2283025).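 Further: fitted both ways so gain or loss versus DMSO counts.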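 On AC50: light microscopy image of cell morphology used as background control.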 The following applies: primary human endothelial cells (HUVEC). The method in brief:
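Light-microscopy visualization of HUVEC cultures at 24 h post-treatment, with DMSO as baseline for bidirectional fitting.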

Read-out in test [14]: Pselectin, SELP (gene 6403)
The test is described as follows: BSK_4H_Pselectin: BioMAP Diversity Plus: 4H Assay for Pselectin Biomarker Activity (AID 2283026). The following applies: primary human endothelial cells (HUVEC); actives raise or lower the signal. The method in brief: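 ELISA of surface P-selectin on HUVEC, 24 h after dosing, with parallel SRB staining (0.1% after 10% TCA fixation, 560 nm) for overt cytotoxicity. Activity fitted in both directions relative to DMSO.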

Test [15] is described as follows: BSK_4H_SRB: Viability Assessment in the BioMAP Diversity Plus: 4H Assay (AID 2283027).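 Further: cells exposed to compound for 24 h before staining.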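 On AC50: curves fitted both ways versus DMSO so AC50 may be loss or gain.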 The following applies: primary human endothelial cells (HUVEC). The gist of the method: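 Cytotoxicity read-out in primary human endothelial cells: after 24 h compound exposure, cells were TCA-fixed (10%), stained with 0.1% SRB and absorbance taken at 560 nm. Values fitted in both directions relative to DMSO.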

Test [16] can be described thus: BSK_BE3C_SRB: Viability Assessment in the BioMAP Diversity Plus: BE3C Assay (AID 2283028).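 On AC50: fitted both ways so AC50 may mark signal gain or loss versus DMSO.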 The following applies: primary human bronchial epithelial cells. The method in brief:
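Primary human bronchial epithelium; chemical dosing, 24 h; 10% TCA fix, 0.1% SRB stain, A560; bidirectional fit vs DMSO baseline.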

Read-out in test [17]: Vascular endothelial growth factor receptor 2 (Homo sapiens) (UniProt P35968)
The test is described as follows: BSK_4H_VEGFRII: BioMAP Diversity Plus: 4H Assay for Vascular endothelial growth factor receptor 2 (VEGFR2) Biomarker Activity (AID 2283031).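 On AC50: cell-surface VEGFR2 protein level quantified by ELISA.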 The following applies: primary human endothelial cells (HUVEC); actives raise or lower the signal. The method in brief:
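HUVEC (human primary), 4H system; 24 h post-dose; VEGFRII by ELISA; bidirectional curve fit vs DMSO baseline; gain or loss of signal scored.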

For test [18], the target named is human Vitamin D Receptor (VDR), VDR (gene 7421) (UniProt P11473). The test is described as follows: ATG_VDR_TRANS: Attagene TRANS-FACTORIAL HepG2 Assay for human Vitamin D Receptor (VDR) (AID 2283022; active means hit-call score of the fitted dose curve at least 0.9, where 1 is the maximum). The method in brief:
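RT-PCR/capillary electrophoresis read-out of reporter mRNA induction in transiently transfected HepG2; 24 h dosing; chimeric NR-Gal4 (TRANS format); gain-of-signal fit against DMSO baseline.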

Read-out in test [19]: Thrombomodulin, THBD (gene 7056)
The test is described as follows: BSK_3C_Thrombomodulin: BioMAP Diversity Plus: 3C Assay for Thrombomodulin Biomarker Activity (AID 2283029). The following applies: primary human endothelial cells (HUVEC); actives raise or lower the signal. The method in brief: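 ELISA measurement of thrombomodulin on HUVEC surface 24 h after chemical dosing; activity fitted in both directions relative to DMSO vehicle.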

Read-out in test [20]: Urokinase-type plasminogen activator receptor (uPAR), PLAUR (gene 5329)
The test is described as follows: BSK_4H_uPAR: BioMAP Diversity Plus: 4H Assay for Urokinase-type plasminogen activator receptor (uPAR) Biomarker Activity (AID 2283030). The following applies: primary human endothelial cells (HUVEC); actives raise or lower the signal. The gist of the method: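 HUVEC, 24 h post-dose; uPAR by ELISA; bidirectional fit vs DMSO baseline.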

Results filed as inconclusive are left out. The source made the active and inactive calls. How the source made its calls, unless noted: active means hit-call score of the fitted dose curve at least 0.9, where 1 is the maximum; inactive means score below 0.9.

Chain of human Retinoid X Receptor beta (RXRb), RXRB (gene 6257) (P28702 whole entry, looked up, the tested form may be a part): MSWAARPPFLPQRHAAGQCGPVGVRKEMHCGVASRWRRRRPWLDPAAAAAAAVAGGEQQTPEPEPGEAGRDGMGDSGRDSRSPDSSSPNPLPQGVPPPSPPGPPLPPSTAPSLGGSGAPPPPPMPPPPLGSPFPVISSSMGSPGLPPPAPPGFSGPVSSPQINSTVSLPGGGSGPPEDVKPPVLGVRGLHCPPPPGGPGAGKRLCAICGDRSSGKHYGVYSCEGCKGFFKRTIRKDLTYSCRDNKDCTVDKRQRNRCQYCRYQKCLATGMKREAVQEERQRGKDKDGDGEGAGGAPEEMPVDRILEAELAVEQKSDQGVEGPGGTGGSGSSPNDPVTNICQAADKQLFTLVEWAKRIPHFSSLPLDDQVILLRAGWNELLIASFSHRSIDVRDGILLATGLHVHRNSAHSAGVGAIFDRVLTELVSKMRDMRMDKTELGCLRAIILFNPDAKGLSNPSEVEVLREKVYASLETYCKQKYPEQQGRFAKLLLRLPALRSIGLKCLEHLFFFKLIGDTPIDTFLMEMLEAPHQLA
Chain of E-selectin (Homo sapiens) (P16581 whole entry, looked up): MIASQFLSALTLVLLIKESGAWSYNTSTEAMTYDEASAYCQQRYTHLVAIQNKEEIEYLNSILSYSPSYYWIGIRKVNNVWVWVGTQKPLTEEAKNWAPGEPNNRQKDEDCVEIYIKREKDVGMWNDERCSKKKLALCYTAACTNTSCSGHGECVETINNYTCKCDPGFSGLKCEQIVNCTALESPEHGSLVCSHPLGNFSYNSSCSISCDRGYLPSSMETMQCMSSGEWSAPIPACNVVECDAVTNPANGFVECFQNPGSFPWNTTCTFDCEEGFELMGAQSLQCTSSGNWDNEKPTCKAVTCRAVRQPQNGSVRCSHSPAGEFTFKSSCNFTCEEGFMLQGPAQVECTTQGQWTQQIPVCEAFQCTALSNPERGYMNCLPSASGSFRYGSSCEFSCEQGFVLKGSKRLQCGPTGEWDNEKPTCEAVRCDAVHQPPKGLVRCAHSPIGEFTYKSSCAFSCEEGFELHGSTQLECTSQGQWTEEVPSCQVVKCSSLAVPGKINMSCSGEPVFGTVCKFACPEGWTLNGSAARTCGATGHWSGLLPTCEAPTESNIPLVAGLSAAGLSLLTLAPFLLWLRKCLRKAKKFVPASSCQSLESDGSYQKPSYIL
Chain of Retinoic acid receptor RXR-alpha (Homo sapiens) (P19793 whole entry, looked up, the tested form may be a part): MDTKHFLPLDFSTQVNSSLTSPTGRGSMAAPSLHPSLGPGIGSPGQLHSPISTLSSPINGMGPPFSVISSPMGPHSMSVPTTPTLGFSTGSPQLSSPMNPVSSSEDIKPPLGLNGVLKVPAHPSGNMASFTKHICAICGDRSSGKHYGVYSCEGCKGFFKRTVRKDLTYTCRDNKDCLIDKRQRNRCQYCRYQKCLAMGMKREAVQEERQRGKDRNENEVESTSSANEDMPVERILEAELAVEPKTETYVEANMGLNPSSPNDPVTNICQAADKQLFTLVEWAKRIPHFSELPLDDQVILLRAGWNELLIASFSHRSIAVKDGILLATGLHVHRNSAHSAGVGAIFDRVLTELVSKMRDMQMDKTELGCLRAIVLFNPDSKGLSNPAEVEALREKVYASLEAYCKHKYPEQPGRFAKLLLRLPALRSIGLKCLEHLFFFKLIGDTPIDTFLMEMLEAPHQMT
Chain of human Vitamin D Receptor (VDR), VDR (gene 7421) (P11473 whole entry, looked up, the tested form may be a part): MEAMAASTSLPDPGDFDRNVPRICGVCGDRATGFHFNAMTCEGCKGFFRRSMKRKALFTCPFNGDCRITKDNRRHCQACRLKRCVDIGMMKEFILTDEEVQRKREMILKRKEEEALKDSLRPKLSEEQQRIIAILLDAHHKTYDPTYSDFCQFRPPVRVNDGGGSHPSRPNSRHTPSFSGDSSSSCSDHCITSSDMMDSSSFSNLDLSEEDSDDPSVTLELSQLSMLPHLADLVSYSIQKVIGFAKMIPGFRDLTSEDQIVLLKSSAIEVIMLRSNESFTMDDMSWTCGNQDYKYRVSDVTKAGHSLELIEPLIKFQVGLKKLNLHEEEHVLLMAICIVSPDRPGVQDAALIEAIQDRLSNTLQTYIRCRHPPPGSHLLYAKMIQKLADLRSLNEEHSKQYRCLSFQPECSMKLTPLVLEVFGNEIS

In the case of `O=C(Nc1ccccc1)c1ccccc1I`, the molecule was classed as inactive in [1], in [2], in test [3], in [4], in test [5] and in test [6]. In addition, the outcome in test [7], in [8], in test [9], in test [10], in [11] and in test [12] was inactive. The result in test [13], in test [14], in [15], in test [16] and in test [17] was inactive.

What is called AC50 is the midpoint of the concentration-response curve, whichever way the signal moves. For the molecule `O=[N+]([O-])c1ccc(Oc2ccc(Cl)cc2Cl)cc1`, the molecule was called inactive in test [1], in [2], in test [3], in test [5], in test [10] and in [18]. The outcome in test [14], in [15], in [16], in test [19], in test [20] and in test [17] was inactive. Besides, the AC50 in test [4] is 20 µM (active); in test [6] it was 27.8 µM (active); in test [7], 10.3 µM (active); in test [8], 30.5 µM (active); in [9] it was 20 µM (active); in [11], 31.2 µM (active). The AC50 in [13] was 39 µM (active).

As to `CC(C)(OOC(C)(C)c1ccccc1)c1ccccc1`, the molecule was called inactive in test [1], in test [5], in [18], in test [16] and in test [20]. In addition, the AC50 in test [2] was 12.4 µM (active); in [4], 26.1 µM (active); in [6] it was 15.8 µM (active); in test [7] it was 26.5 µM (active); in test [8] it was 24.6 µM (active); in test [9], 29.8 µM (active). Also, the AC50 in test [10] was 29.3 µM (active); in test [11], 36.5 µM (active); in test [12], 11.4 µM (active); in test [13], 37.5 µM (active); in [14], 35.9 µM (active); in test [15] it was 32.3 µM (active). Besides, in [17], the AC50 was 37.3 µM (active).

Consider `O=C(O)C1C2CCC(O2)C1C(=O)O` (centres undefined), for which the result in test [1], in test [2], in test [3], in test [5], in test [6] and in test [7] was inactive. The result in test [8], in test [9], in [10], in [18], in test [15] and in test [16] was inactive. Moreover, the result in [17] was inactive. In addition, the AC50 was 18.6 µM (active) in [4], 24.4 µM (active) in test [11], 9.13 µM (active) in test [13] and 16 µM (active) in [14].

In the case of `ClCCOCCCl`, the call in test [1], in test [2], in test [3], in [4], in test [5] and in test [6] was inactive. The outcome in test [7], in [8], in [9], in test [10], in [11] and in [13] was inactive. Further, the result in test [14], in test [15], in test [16], in test [19] and in test [17] was inactive.

Turning to `C1=Cc2cccc3cccc1c23`, the result in test [1], in test [2], in test [3], in test [4], in test [5] and in test [6] was inactive. Also, the result in [7], in [8], in test [9], in [10], in test [18] and in [11] was inactive. Moreover, the result in test [13], in test [14], in test [15], in test [16], in test [20] and in test [17] was inactive.

With `[Cl-].[Cl-].[Hg+2]`, the result in test [1], in test [2], in [3], in test [6], in test [18] and in test [19] was inactive. Also, the outcome in [17] was inactive. For the same molecule, the AC50 was 36.7 µM (active) in test [4]; 31 µM (active) in [5]; 30.7 µM (active) in [7]; 30 µM (active) in test [8]; 31.1 µM (active) in test [9]; 30.9 µM (active) in test [10]. For the same molecule, the AC50 in test [11] was 30.3 µM (active); in [13], 37.5 µM (active); in [14] it was 33 µM (active); in test [15] it was 20 µM (active); in [16], 34.7 µM (active).

The record behind these values is PubChem BioAssay (EPA / NIEHS).
